From PubChem
GALR2 ag = GALR2 (human) receptor agonism; O43603; GALR2-expressing cells, agonist activation read-out; activation, % (concentration not given with the values); actives 0.48% (n = 140,000); AID 803; in the data active = activation above about 5%, passing the limit was not always enough;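 also: 0% = vehicle buffer wells and 100% = reference agonist at full effect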
S1P2 ag = S1P2 (human) receptor agonism | AID 729 | S1P2-expressing cell line, agonist reporter read-out | actives 0.46% (n = 97,000) | activation, % at 4.5 µM | O95136; in the data active = activation above about 16%;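 also: 0% = vehicle low control and 100% = maximal reference agonist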
Target sequence (O95136 whole entry, looked up): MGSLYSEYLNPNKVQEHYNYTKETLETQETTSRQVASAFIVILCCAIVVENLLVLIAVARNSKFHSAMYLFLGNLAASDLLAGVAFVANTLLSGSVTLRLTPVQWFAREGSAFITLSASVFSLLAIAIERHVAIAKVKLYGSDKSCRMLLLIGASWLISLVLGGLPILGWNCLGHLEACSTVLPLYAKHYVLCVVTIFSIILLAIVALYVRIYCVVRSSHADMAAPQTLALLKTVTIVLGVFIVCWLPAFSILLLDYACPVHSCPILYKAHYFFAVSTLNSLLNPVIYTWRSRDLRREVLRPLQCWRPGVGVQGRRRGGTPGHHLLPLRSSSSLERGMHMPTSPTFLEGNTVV
GALR2 blocker = blocks the human galanin receptor 2; actives 0.39% (n = 140,000); inhibition, % at 4 µM; GALR2-expressing cells, antagonist mode; in the data active = inhibition above about 27%;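 also: cells stimulated with galanin 1-16 at roughly its EC80; 0% = agonist challenge control and 100% = basal control without agonist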
S1P2 antag = antagonists of human S1P2 receptor; actives 0.21% (n = 97,000); O95136; AID 736; cell-based S1P2 antagonist assay, inhibition at 5 uM; inhibition, % at 5 µM; in the data active = inhibition above about 45%;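 also: CRE beta-lactamase reporter cells expressing human S1P2 stimulated with S1P; 0% = agonist at EC80 alone and 100% = agonist plus reference antagonist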
Starred values were filed as active, the others as inactive; · = not tested or not shown. This is a sample that favours compounds with a hit; in the whole collection about 1.1% have one here.

SMILES	GALR2 ag	S1P2 ag	GALR2 blocker	S1P2 antag
Cc1ccc(S(=O)(=O)O/N=C2\CCCc3ccccc32)cc1	-6	-6	5	2
CN1C(=O)CSc2ccc(NC(=O)Nc3ccccn3)cc21	0	-12	-12	51*
CCOCCCn1c(=NC(=O)c2cccnc2)c(C(=O)OCC)cc2c(=O)n3ccccc3nc21	6.0*	10	-10	-28
Cn1c(C(=O)N2CCCC2)cc2c(=O)n(C)c3ccccc3c21	-1	21*	-15	-25
COc1cc(/C=c2/sc3nc(-c4ccccc4)c(-c4ccccc4)n3c2=O)cc(OC)c1OC	0	·	-2	·
CCCCNC(=S)Nc1cc([N+](=O)[O-])ccc1C	0	·	4	·
CNC(=O)c1cc2c(=O)n3cc(C)ccc3nc2n(C(C)C)c1=N	16*	18*	0	-18
CCCc1[nH]nc2c1C(c1ccc(O)c(OC)c1)C(C#N)=C(N)O2 (stereo unspecified)	-1	-7	-9	11
N=c1c(C(=O)NCc2ccccc2)cc2c(=O)n3ccccc3nc2n1Cc1ccco1	3	7	-5	-2
O=C(O)C1CCCN1C(=O)OCc1ccccc1 (stereo unspecified)	0	-1	0	-15
O=c1[nH]c(CN2CCN(S(=O)(=O)c3ccccc3C(F)(F)F)CC2)nc2sc3c(c12)CCCC3	-1	·	-8	·
Cc1ccccc1N1CCN(C(=O)c2ccccc2NC(=O)C2CC=CCC2C(=O)O)CC1 (stereo unspecified)	-4	-1	4	-1
COc1ccc(-c2nnc(SCC(=O)NCc3cccs3)n2CC(C)C)cc1	-1	-2	1	16
CCOC(=O)C1C(=O)NC(C)C1c1ccccc1 (stereo unspecified)	-2	-7	4	6
O=C(O)CSc1nnc(-c2ccncc2)n1C1CCCCC1	0	-4	5	1
CC(C)c1ccc2[nH]c(O)c(N=NC(=O)c3ccc(CSc4nncn4C)cc3)c2c1	5.1*	·	-1	·
O=C(Nc1ccc(S(=O)(=O)N2CCCCC2)cc1)c1ccc(CN2CCc3ccccc3C2)cc1	-1	-4	19	52*
COc1cc2c(cc1OC)-c1cc(N3CCCCCC3)nc(=O)n1CC2	0	36*	-6	-26
COc1ccc2nc(SCC(=O)Nc3ccccc3)[nH]c2c1	-1	·	11	·
Nc1nc2c3ccccc3nc(C3CC3)n2n1	1	24*	-10	-67
CS(=O)(=O)c1ccc2nc(NC(=O)Nc3cccc(Cl)c3)sc2c1	0	-10	4	47*
O=C(CSc1nc2c(c(=O)n1-c1ccc(Cl)cc1)SCC2)N1CCCC1	-1	·	8	·
COc1ccc(C(=O)c2ccc(OC)c(OC)c2)cc1OC	-3	0	-2	7
CCOC(=O)N1CCN(C(=O)c2ccccc2NC(=O)c2ccc(F)cc2)CC1	1	·	-16	·
COc1ccc(Nc2nc(N3CCCCC3)c3ccccc3n2)cc1	0	-5	19	56*
SMILES	GALR2 ag	S1P2 ag	GALR2 blocker	S1P2 antag
COc1cc(/C=N\Nc2nc3ccccc3[nH]2)cc(OC)c1OC	-2	4	12	-6
CCN(CC)c1ccc(/C=N/N(c2ccccc2)c2ccccc2)c(O)c1	0	·	9	·
CC(C)OC(=O)c1cc2ccccc2[nH]1	-2	-5	0	-23
Cc1ccnc2nc(C(=O)OCC(=O)NCCc3ccccc3)nn12	-1	·	-2	·
Cc1ccc(-c2nnc3c4ccccc4c(C)nn23)cc1S(=O)(=O)N1CCN(C)CC1	1	-2	10	2
COc1ccc(N=C2S/C(=C\c3ccc(N4CCOCC4)o3)C(=O)N2CCc2c[nH]c3ccccc23)cc1	2	-4	15	48*
CC(=O)c1nn(-c2ccc(Br)cc2)cc1C(=O)c1ccco1	-1	-1	-7	-10
OCCn1c(CSc2nnc(-c3ccco3)n2-c2ccccc2)nc2ccc(Cl)cc21	0	34*	-21	-23
COc1ccc(/C=C/C(=O)c2cc(F)ccc2OC(=O)c2ccccc2)cc1OC	5.5*	-3	13	-4
O=C(NNC(=O)c1sccc1-n1cccc1)c1cccc(Cl)c1	-4	-8	8	5
CCOC(=O)c1sc(Nc2nc3c(OC)cccc3s2)nc1C	46*	·	-3	·
CCn1c(=O)cc(OCC(=O)Nc2cccnc2)c2ccccc21	-1	-1	2	-9
COc1ccc(Cn2c(N)c(C#N)c3nc4ccccc4nc32)cc1OC	3	21*	-9	-85
CC1CCCC(C)N1C(=O)CSc1nnc(CSc2ncccn2)n1C (stereo unspecified)	-1	·	12	·
